Assay results published in PubChem BioAssay (NCI).
Compounds without any hit were thinned out: in the full panel of roughly 83,000, 20% have a hit.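 Each cell line was grown in a 96-well plate and treated with one concentration of compound for 48 hours. Values below 10 were considered active.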 Unmarked numbers belong to inactive results. The source made the active and inactive calls.

Key:
Assay in all cases: NCI-60 one-dose screen, 48 h (100 = growth as untreated, 0 = no growth, -100 = all killed)
Settings in all cases: 10 µM unless noted
[1] = system: HCT-15 colon
[2] = system: HT29 colon
[3] = system: SNB-75 CNS
[4] = system: SNB-19 CNS
[5] = system: PC-3 prostate
[6] = system: SK-MEL-5 melanoma
[7] = system: UACC-62 melanoma
[8] = system: LOX IMVI melanoma
[9] = system: SK-MEL-28 melanoma
[10] = system: SK-MEL-2 melanoma
[11] = system: EKVX NSCLC
[12] = system: SN12C renal
[13] = system: UO-31 renal
[14] = system: TK-10 renal
[15] = system: CAKI-1 renal
[16] = system: A498 renal
[17] = system: CCRF-CEM leukemia
[18] = system: MOLT-4 leukemia
[19] = system: ACHN renal

## N=C(N)c1ccc(-c2ccc(-c3ccc4ccccc4c3)s2)s1
[1]
  growth: -82.4% (active)
[2]
  growth: -60.5% (active)
[3]
  growth: 89.3%
[4]
  growth: -40.4% (active)
[5]
  growth: 71.9%
[6]
  growth: 84.4%
[7]
  growth: -6.73% (active)
[8]
  growth: -56.6% (active)
[9]
  growth: 92.8%
[10]
  growth: 101%
[11]
  growth: 51.8%
[12]
  growth: -62.2% (active)
[13]
  growth: 55.6%
[14]
  growth: 19%
[15]
  growth: 59.2%
[16]
  growth: 66.6%
[17]
  growth: -27.8% (active)
[18]
  growth: -46.7% (active)

## Cn1c(O)c(N=NC(=O)c2cc(-c3ccccc3)on2)c2ccccc21
[1]
  growth: 101%
[2]
  growth: 105%
[3]
  growth: 58.5%
[4]
  growth: 98.2%
[5]
  growth: 103%
[6]
  growth: 99.3%
[7]
  growth: 98.9%
[8]
  growth: 92.2%
[9]
  growth: 107%
[10]
  growth: 95.3%
[11]
  growth: 88.5%
[12]
  growth: 100%
[13]
  growth: 88%
[14]
  growth: 125%
[19]
  growth: 100%
[15]
  growth: 90.4%
[16]
  growth: 85.8%
[17]
  growth: 108%
[18]
  growth: 105%

## COc1cc(/C=C/C(=O)c2c(C)oc3nc[nH]c(=O)c23)cc(OC)c1OC
[1]
  growth: 49.3%
[2]
  growth: 90.7%
[3]
  growth: 78%
[4]
  growth: 93.6%
[5]
  growth: 83.4%
[6]
  growth: 89.9%
[7]
  growth: 87%
[8]
  growth: 66.2%
[9]
  growth: 93.9%
[10]
  growth: 82.5%
[11]
  growth: 61.9%
[12]
  growth: 79.8%
[13]
  growth: 63.2%
[14]
  growth: 151%
[19]
  growth: 74.7%
[15]
  growth: 72.7%
[16]
  growth: 93.4%
[17]
  growth: 34%
[18]
  growth: 68.4%

## CSc1nc(NCCN2CCOCC2)c(C#N)c(-c2cccc([N+](=O)[O-])c2)n1
[1]
  growth: 97.4%
[2]
  growth: 106%
[3]
  growth: 62.8%
[4]
  growth: 95.2%
[5]
  growth: 97.4%
[6]
  growth: 99.3%
[7]
  growth: 87.4%
[8]
  growth: 95.9%
[9]
  growth: 103%
[10]
  growth: 109%
[11]
  growth: 87.3%
[12]
  growth: 95.7%
[13]
  growth: 82.5%
[14]
  growth: 135%
[19]
  growth: 93.7%
[15]
  growth: 86.4%
[16]
  growth: 55.7%
[17]
  growth: 102%
[18]
  growth: 98%

## c1ccc(-c2c(-c3ccccc3)[n+](Cc3ccc4ccccc4c3)c(-c3ccc(-c4nc5ccccc5s4)cc3)n2Cc2ccc3ccccc3c2)cc1
[1]
  growth: -91.5% (active)
[2]
  growth: -85.5% (active)
[3]
  growth: -78.8% (active)
[4]
  growth: -97.6% (active)
[5]
  growth: -88.8% (active)
[6]
  growth: -98.3% (active)
[7]
  growth: -75.2% (active)
[8]
  growth: -98.3% (active)
[9]
  growth: -88.3% (active)
[10]
  growth: -88.7% (active)
[11]
  growth: -93.4% (active)
[12]
  growth: -86.7% (active)
[13]
  growth: -94.1% (active)
[14]
  growth: -80.9% (active)
[19]
  growth: -96.8% (active)
[15]
  growth: -89.5% (active)
[16]
  growth: -97.4% (active)
[17]
  growth: -14.8% (active)
[18]
  growth: -51.9% (active)

## COc1cc2nc(N3CCCC3)nc(Nc3ccccc3)c2cc1OC
[1]
  growth: -42.6% (active)
[2]
  growth: -71% (active)
[3]
  growth: 99.5%
[4]
  growth: 49.9%
[5]
  growth: 29.4%
[6]
  growth: -97.8% (active)
[7]
  growth: -76.1% (active)
[8]
  growth: -92.6% (active)
[9]
  growth: -91.3% (active)
[10]
  growth: -52.5% (active)
[11]
  growth: 28.3%
[12]
  growth: -53.5% (active)
[13]
  growth: -53.5% (active)
[14]
  growth: 16.5%
[19]
  growth: -11.2% (active)
[15]
  growth: -19% (active)
[16]
  growth: 40.6%
[17]
  growth: -11.4% (active)
[18]
  growth: -24.7% (active)

## COc1ccc(/C=C(\C#N)C(=O)Nc2cccc(Nc3nc(SC)nc(-c4cccc([N+](=O)[O-])c4)c3C#N)c2)cc1OC
[1]
  growth: 95.3%
[2]
  growth: 113%
[3]
  growth: 92%
[4]
  growth: 104%
[5]
  growth: 94.8%
[6]
  growth: 94.8%
[7]
  growth: 97%
[8]
  growth: 97.6%
[9]
  growth: 105%
[10]
  growth: 113%
[11]
  growth: 88.2%
[12]
  growth: 96.5%
[13]
  growth: 88.3%
[14]
  growth: 176%
[19]
  growth: 93.8%
[15]
  growth: 92.7%
[16]
  growth: 102%
[17]
  growth: 87.7%
[18]
  growth: 93.1%

## O=C1NC(=S)N[C@H]1CC(=O)n1cnc2ccccc21
[1]
  growth: 99.1%
[2]
  growth: 111%
[3]
  growth: 69.7%
[4]
  growth: 102%
[5]
  growth: 101%
[6]
  growth: 99.1%
[7]
  growth: 93.4%
[8]
  growth: 88.5%
[9]
  growth: 111%
[10]
  growth: 104%
[11]
  growth: 90.5%
[12]
  growth: 95.4%
[13]
  growth: 75.5%
[14]
  growth: 112%
[19]
  growth: 95.3%
[15]
  growth: 88.7%
[16]
  growth: 80.3%
[17]
  growth: 112%
[18]
  growth: 108%

## COc1cccc(-c2nc3sccn3c2-c2ccnc(NCCCNS(=O)(=O)c3c(Cl)cccc3Cl)c2)c1
[1]
  growth: 37.7%
[2]
  growth: 48.4%
[3]
  growth: 73%
[4]
  growth: 78.7%
[5]
  growth: 35.1%
[6]
  growth: 22.8%
[7]
  growth: 25.7%
[8]
  growth: 54.1%
[9]
  growth: 90.1%
[10]
  growth: 67.5%
[11]
  growth: 58.7%
[12]
  growth: 60.9%
[13]
  growth: 32.4%
[14]
  growth: 100%
[19]
  growth: 49.9%
[16]
  growth: 71.3%
[17]
  growth: 31.9%
[18]
  growth: 28.9%

## C=CC(=O)Nc1cccc(-c2nc(SC)nc(NCCc3ccc(OC)c(OC)c3)c2C#N)c1
[1]
  growth: 52.3%
[2]
  growth: 77.5%
[3]
  growth: 37.9%
[4]
  growth: 71.8%
[5]
  growth: 53.2%
[6]
  growth: -29.2% (active)
[7]
  growth: 48.1%
[8]
  growth: 56.6%
[9]
  growth: 72.3%
[10]
  growth: 65.7%
[11]
  growth: 43.8%
[12]
  growth: 47.6%
[13]
  growth: 45.1%
[14]
  growth: 82.4%
[19]
  growth: 35.7%
[15]
  growth: 52.8%
[16]
  growth: 18.5%
[17]
  growth: 26.3%
[18]
  growth: 2.39% (active)

## CC(C)C1=C[C@@]23CC[C@@H]4[C@](C)(CCC[C@@]4(C)C(=O)N4CCCNCC4)[C@H]2C[C@@H]1[C@H]1C(=O)CCC(=O)[C@H]13
[1]
  growth: 97.5%
[2]
  growth: 108%
[3]
  growth: 63.5%
[4]
  growth: 99.5%
[5]
  growth: 93%
[6]
  growth: 97.7%
[7]
  growth: 98.2%
[8]
  growth: 92.1%
[9]
  growth: 109%
[10]
  growth: 103%
[11]
  growth: 95.2%
[12]
  growth: 102%
[13]
  growth: 79.2%
[14]
  growth: 104%
[19]
  growth: 92.1%
[15]
  growth: 81.1%
[16]
  growth: 97%
[17]
  growth: 101%
[18]
  growth: 96.5%

## CCCN1CCN(c2ccc3nc(-c4ccc5nc(-c6ccc(OCC)cc6)[nH]c5c4)[nH]c3c2)CC1
[1]
  growth: -56.5% (active)
[2]
  growth: -69% (active)
[3]
  growth: 50.3%
[4]
  growth: 62%
[5]
  growth: -69.5% (active)
[6]
  growth: 28.9%
[7]
  growth: 51.4%
[8]
  growth: -95% (active)
[9]
  growth: 48.4%
[10]
  growth: 78.9%
[11]
  growth: 59.1%
[12]
  growth: 61.2%
[13]
  growth: 87.2%
[14]
  growth: 69%
[19]
  growth: 34.6%
[15]
  growth: 49.3%
[16]
  growth: 65.6%
[17]
  growth: -32.4% (active)
[18]
  growth: -0.259% (active)

## COc1ccc(-c2nc3ccc(-c4nc5ccc(N6CCN(c7ccncc7)CC6)cc5[nH]4)cc3[nH]2)cc1OC
[1]
  growth: 88.7%
[2]
  growth: 22.6%
[3]
  growth: 52.8%
[4]
  growth: 40.9%
[5]
  growth: 54.8%
[6]
  growth: 14.1%
[7]
  growth: 17.5%
[8]
  growth: 16.9%
[9]
  growth: 19.1%
[10]
  growth: -17% (active)
[11]
  growth: 69.2%
[12]
  growth: 45.2%
[13]
  growth: 97.5%
[14]
  growth: 101%
[19]
  growth: 91.9%
[15]
  growth: 57.5%
[16]
  growth: 61.4%
[17]
  growth: 21.1%
[18]
  growth: 18.1%

## C=CC(=O)Nc1cccc(-c2nc(SC)nc(Nc3ccccc3OC)c2C#N)c1
[1]
  growth: 16.9%
[2]
  growth: 2.25% (active)
[3]
  growth: 24.4%
[4]
  growth: 74.5%
[5]
  growth: 31.9%
[6]
  growth: 66.7%
[7]
  growth: 75%
[8]
  growth: 16.9%
[9]
  growth: 50.8%
[10]
  growth: 73.9%
[11]
  growth: 63.7%
[12]
  growth: 48.4%
[13]
  growth: 19.2%
[14]
  growth: 36.1%
[19]
  growth: 37.7%
[15]
  growth: 56.6%
[16]
  growth: 61.4%
[17]
  growth: 40.8%
[18]
  growth: 33.4%

## O=C(/C=C/c1cccc(Cl)c1)c1ccc(O)c(CN2CCN(c3cc4c(cc3F)c(=O)c(C(=O)O)cn4C3CC3)CC2)c1
[1]
  growth: 17.5%
[2]
  growth: 4.36% (active)
[3]
  growth: 28.7%
[4]
  growth: 35.9%
[5]
  growth: 19.9%
[6]
  growth: 24.5%
[7]
  growth: 34.9%
[8]
  growth: 11.7%
[9]
  growth: 58.8%
[10]
  growth: 53.7%
[11]
  growth: 55.7%
[12]
  growth: 18.9%
[13]
  growth: 21.5%
[14]
  growth: 48.1%
[19]
  growth: 27.7%
[15]
  growth: 44.6%
[16]
  growth: 25.9%
[17]
  growth: 25.1%
[18]
  growth: 59.9%
